These results are taken from PubChem BioAssay (Tox21).

The structures appear in SMILES notation. Values without a mark were called inactive. Records with an inconclusive call do not appear. Activity calls are given as the source filed them. Unless noted, the call rests on the fitted dose curve; in most records, active means well fitted curve in the direction sought with a large enough effect in the repeat runs; inconclusive means weak or mixed curves; inactive means no such curve, though single readings can be large; an effect the other way counts as inactive or inconclusive.

Assay [1] can be described thus: qHTS assay to identify small molecule antagonists of the estrogen receptor alpha (ER-alpha) signaling pathway using the BG1 cell line in the presence of 0.1 nM 17-beta-estradiol - cell viability counter screen (AID 1259241). Further: on the % scale 0 is the no-effect control and ±100 the full control effect; nearly all actives have a fitted effect of over 40% in size. Put shortly: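 VM7Luc4E2, 4,000 cells/well, phenol red-free medium + 10% charcoal-stripped FBS; 24 hr plating; cpd + 0.1 nM E2 final, 22 hr 37C/5% CO2; CellTiter-Fluor 30 min, fluorescence.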

The nature of assay [2]: qHTS assay to identify small molecule antagonists of the androgen receptor (AR) signaling pathway using the MDA cell line in the presence of 0.5 nM R1881 - cell viability counter screen (AID 1259242). Further: on the % scale 0 is the no-effect control and ±100 the full control effect; nearly all actives have a fitted effect of over 45% in size. The gist of the method: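 Human breast carcinoma MDA-kb2 cells, cultured without CO2, receive compounds alongside 0.5 nM (final) R1881 agonist. After 16 hr at 37C, viability is taken as live-cell protease signal.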
A general note: In qHTS, concentration-response curves come from the screen itself.

A short description of assay [3]: qHTS assay to identify small molecule HDAC inhibitors (AID 1259364). Further: potency means the concentration at half of the fitted maximal effect.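 Further: wild-type HCT-116 cells with endogenous class I/II HDAC activity; nearly all actives have a fitted effect of over 45% in size.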 On activity change, negative = inhibition: top concentration of the series differs between compounds; on the % scale 0 is the no-effect control and ±100 the full control effect. The gist of the method:
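After a 2 hr compound incubation (37C, 5% CO2), HCT-116 cells seeded at 1,500/well the day before received HDAC-Glo reagent; signal read as luminescence after 30 min at room temperature.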

A short description of assay [4]: qHTS assay to identify small molecule HDAC inhibitors - cell viability counter screen (AID 1259365). Further: series mostly up to about 92 µM; on the % scale 0 is the no-effect control and ±100 the full control effect; nearly all actives have a fitted effect of over 50% in size. The gist of the method: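 Luminescence from CellTiter-Glo, developed 30min at room temperature, reports viability of wild-type HCT-116 cells treated 2hr with compounds at 37 C and 5% CO2 after overnight plating.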
Assay [5] can be described thus: qHTS assay to identify small molecule agonists of the sonic hedgehog signaling (Shh) pathway - cell viability counter screen (AID 1259366). Further: on the % scale 0 is the no-effect control and ±100 the full control effect; nearly all actives have a fitted effect of over 50% in size. The gist of the method: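 Cytotoxicity counter screen run in the same wells as the Shh reporter assay. NIH/3T3 cells carrying a Gli1 response element–driven luciferase were treated with DMSO-dissolved compounds for 24hr, and live-cell protease activity was measured with CellTiter-Fluor.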

The nature of assay [6]: qHTS assay to identify small molecule antagonists of the sonic hedgehog signaling (Shh) pathway - cell viability counter screen (AID 1259367). Further: on the % scale 0 is the no-effect control and ±100 the full control effect; nearly all actives have a fitted effect of over 55% in size. The gist of the method: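 CellTiter-Fluor signal in conditioned medium-stimulated 3T3 Gli1-Luc cells, 23 hr compound exposure, 37C.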
Assay [7] is described as follows: qHTS assay to identify small molecule agonists of the sonic hedgehog signaling (Shh) pathway (AID 1259368; calls by dose curve;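 further: NIH/3T3-derived 3T3Gli1-Luc cells carrying a stable Gli1-driven firefly luciferase reporter; series mostly up to about 92 µM; on the % scale 0 is the no-effect control and ±100 the full control effect; nearly all actives have a fitted effect of over 15% in size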). The gist of the method: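 Stable NIH/3T3 Gli1-Luc reporter clone; 24 hr cpd exposure after a 4 hr settling period; luminescence endpoint.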
Assay [8] is described as follows: qHTS assay to identify small molecule phospholipidosis (PLD) inducers (AID 1259344; active means well fitted curve in the direction sought with a large enough effect; an effect the other way counts as inactive or inconclusive; further: on the % scale 0 is the no-effect control and ±100 the full control effect). The gist of the method:
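Accumulated phospholipid, stained red by LipidTOX during 24 h compound treatment of HepG2 cells at 37 C, is quantified from images as pit number and intensity, normalised per cell using Hoechst-stained nuclei.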

Assay [9] addresses Estrogen receptor (Homo sapiens) (UniProt P03372). In words: qHTS assay to identify small molecule antagonists of the estrogen receptor alpha (ER-alpha) signaling pathway using the BG1 cell line in the presence of 0.1 nM 17-beta-estradiol (AID 1259244). Further: nearly all actives have a fitted effect of over 50% in size. Further: potency means the concentration at half of the fitted maximal effect. On activity change, negative = inhibition: on the % scale 0 is the no-effect control and ±100 the full control effect. Put shortly: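 Seeding of stripped-serum-adapted VM7Luc4E2 cells, 24 h attachment, compound transfer, then 0.1 nM final 17beta-estradiol; after 22 h incubation, ONE-Glo reagent and luminescence reading.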

The target in assay [10] is Androgen receptor (Homo sapiens) (UniProt P10275). Kind of assay: qHTS assay to identify small molecule antagonists of the androgen receptor (AR) signaling pathway using the MDA cell line in the presence of 0.5 nM R1881 (AID 1259243). Further: potency means the concentration at half of the fitted maximal effect; nearly all actives have a fitted effect of over 50% in size. The gist of the method:
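Cells: MDA-kb2 (MMTV-luc). Stimulus: 0.5 nM R1881. Time: 16 hr, 37C, no CO2. Detection: ONE-Glo luminescence after 30 min at RT.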

Chain of Estrogen receptor (Homo sapiens) (P03372 whole entry, looked up): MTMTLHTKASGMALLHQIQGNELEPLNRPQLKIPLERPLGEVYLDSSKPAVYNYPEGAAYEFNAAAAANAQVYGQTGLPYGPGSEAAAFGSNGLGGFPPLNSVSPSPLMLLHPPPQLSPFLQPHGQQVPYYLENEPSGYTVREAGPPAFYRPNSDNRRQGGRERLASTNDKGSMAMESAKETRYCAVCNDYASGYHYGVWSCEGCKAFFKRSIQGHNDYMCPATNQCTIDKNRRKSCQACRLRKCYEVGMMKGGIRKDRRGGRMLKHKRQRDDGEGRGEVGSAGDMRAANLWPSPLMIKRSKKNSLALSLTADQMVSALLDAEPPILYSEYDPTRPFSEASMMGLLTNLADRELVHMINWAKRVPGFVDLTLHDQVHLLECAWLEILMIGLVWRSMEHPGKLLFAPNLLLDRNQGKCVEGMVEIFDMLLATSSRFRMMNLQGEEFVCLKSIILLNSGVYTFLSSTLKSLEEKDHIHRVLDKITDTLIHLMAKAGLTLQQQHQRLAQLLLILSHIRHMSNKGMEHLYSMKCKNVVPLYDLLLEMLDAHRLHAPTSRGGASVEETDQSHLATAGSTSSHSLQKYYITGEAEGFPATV
Chain of Androgen receptor (Homo sapiens) (P10275 whole entry, looked up): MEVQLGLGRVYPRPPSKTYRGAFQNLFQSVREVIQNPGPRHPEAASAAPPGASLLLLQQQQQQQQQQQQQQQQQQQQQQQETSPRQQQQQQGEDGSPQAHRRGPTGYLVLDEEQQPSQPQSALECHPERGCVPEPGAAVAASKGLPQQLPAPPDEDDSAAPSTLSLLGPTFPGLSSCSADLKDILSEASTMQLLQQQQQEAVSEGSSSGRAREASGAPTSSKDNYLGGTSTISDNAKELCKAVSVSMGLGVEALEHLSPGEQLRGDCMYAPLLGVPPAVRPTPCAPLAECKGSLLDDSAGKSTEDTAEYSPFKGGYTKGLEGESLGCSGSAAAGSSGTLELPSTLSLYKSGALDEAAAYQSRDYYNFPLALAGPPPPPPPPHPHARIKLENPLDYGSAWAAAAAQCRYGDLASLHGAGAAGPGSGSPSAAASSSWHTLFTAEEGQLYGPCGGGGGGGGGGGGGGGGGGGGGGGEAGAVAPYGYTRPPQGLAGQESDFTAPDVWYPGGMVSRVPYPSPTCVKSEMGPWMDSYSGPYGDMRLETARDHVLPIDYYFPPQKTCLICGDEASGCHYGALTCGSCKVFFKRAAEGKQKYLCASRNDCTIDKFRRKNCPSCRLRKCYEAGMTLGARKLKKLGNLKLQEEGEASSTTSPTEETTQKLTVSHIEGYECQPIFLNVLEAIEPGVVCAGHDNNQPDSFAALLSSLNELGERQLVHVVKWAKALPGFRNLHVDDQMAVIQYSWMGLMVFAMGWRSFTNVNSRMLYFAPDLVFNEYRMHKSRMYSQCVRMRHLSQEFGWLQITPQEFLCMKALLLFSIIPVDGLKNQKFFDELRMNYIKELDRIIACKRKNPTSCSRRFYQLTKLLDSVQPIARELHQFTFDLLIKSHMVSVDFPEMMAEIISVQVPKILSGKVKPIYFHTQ

On to `COCCOC`, for which the Potency entry in assay [1], in assay [2], in assay [3], in assay [4], in [5] and in assay [6] was “inactive” each time. Also, the Potency result in assay [7] is “inactive”.

With `Cc1ccc(/C=N/n2c(-c3ccccc3)csc2=S)cc1`, the Potency result in assay [1], in assay [2], in assay [3], in [4], in assay [5] and in assay [6] was “inactive” throughout. Moreover, in assay [7], the Potency entry is “inactive”. Moreover, in [8], the outcome was inactive.

Take `CCOC(=O)CC(=O)C(=O)OCC`: the Potency entry in assay [3], in assay [4], in assay [5], in assay [6] and in assay [7] was “inactive” throughout.

On to `Cc1ccc(S)cc1`, for which the Potency entry in assay [2], in [9], in assay [3], in [4], in assay [5] and in assay [6] was “inactive” each time. The Potency entry in assay [7] was “inactive”.

In the case of `CN1CCN(c2c(F)cc3c(=O)c(C(=O)O)cn4c3c2OCN4C)CC1`, the viability change, negative = cytotoxic was 0.172% [at 19 µM] in assay [2], 2.32% [at 19 µM] in assay [5] and -1.18% [at 19 µM] in assay [6]. Moreover, the activity change, negative = inhibition in assay [9] was 2.06% [at 19 µM]; in [3], 8.76% [at 19 µM]. Besides, the compound was called inactive in [8]. In addition, the activity change, negative = cytotoxicity in assay [4] is -3.29% [at 19 µM].

Consider `CC(=O)[C@H]1CC[C@H]2[C@@H]3C=CC4=CC(=O)CC[C@@]4(C)[C@@H]3CC[C@]12C`, for which the Potency entry in assay [2], in [9], in assay [3], in [4], in assay [5] and in [6] was “inactive” in each case. In assay [7], the Potency entry is “inactive”. Also, the call in [8] was inactive.

Turning to `CCc1c2c(nc3ccc(OC(=O)N4CCC(N5CCCCC5)CC4)cc13)-c1cc3c(c(=O)n1C2)COC(=O)[C@]3(O)CC`, the Potency result in [2], in assay [3], in [4], in assay [6] and in assay [7] was “inactive” each time. In addition, the Potency in assay [9] was 23.7 µM (active). Moreover, in assay [8], the outcome was inactive.

`COC(=O)CC(=O)C(C)(C)C`: the Potency result in assay [2], in assay [9], in [3], in assay [4], in [5] and in assay [6] was “inactive” throughout.

In the case of `CN1Cc2cc(C(=O)N3CCC(C4CCNCC4)CC3)ccc2N[C@@H](CC(=O)O)C1=O`, the Potency result in assay [2], in assay [9], in [3], in [4], in assay [5] and in assay [6] was “inactive” throughout. For the same compound, in assay [7], the Potency result is “inactive”.

As to `O=C(C(=O)c1ccccc1)c1ccccc1`, the Potency result in assay [2], in assay [3], in assay [4], in [5], in assay [6] and in assay [7] was “inactive” throughout.

Regarding `CCCCCCCCCCCC[N+](C)(C)CCCS(=O)(=O)[O-]`, the Potency result in assay [2], in assay [9], in assay [3], in assay [4], in assay [5] and in assay [6] was “inactive” in each case. Further, the Potency entry in assay [7] is “inactive”.

With `CCCCOC(=O)CCS`, the Potency result in assay [2], in [3], in [4], in assay [5], in assay [6] and in [7] was “inactive” each time. For the same compound, in [9], the Potency was 27.3 µM (active).

Turning to `COC(=O)Nc1nc2ccc(C(=O)c3cccs3)cc2[nH]1`, the Potency entry in [2], in assay [4], in [5] and in [7] was “inactive” in each case. For the same compound, in [8], the outcome was inactive. Further, the Potency in [3] was 11.9 µM (active).

`CCCOCCOCCO`: the Potency result in [2], in [9], in assay [3], in assay [4], in [5] and in assay [6] was “inactive” each time. The Potency entry in assay [7] was “inactive”.

`CN1C(=O)CC(C)(c2ccccc2)C1=O` (configuration not stated): the Potency entry in [2], in assay [9], in assay [3], in assay [4], in assay [6] and in assay [7] was “inactive” each time. In addition, the compound was called inactive in assay [8].

Consider `O=C(O)c1cccnc1C(=O)O`, for which the Potency entry in [2], in assay [9], in assay [3], in assay [4], in assay [5] and in assay [6] was “inactive” each time. In addition, the Potency entry in assay [7] is “inactive”.

For `C=CCNc1nc(NCC=C)nc(N2CCN(C(c3ccc(F)cc3)c3ccc(F)cc3)CC2)n1`, the Potency is 10.6 µM (active) in [10] and 11.9 µM (active) in assay [9]. The Potency entry in [3], in assay [4], in assay [6] and in assay [7] was “inactive” in each case.

`Fc1c(F)c(F)c(Br)c(F)c1F`: the Potency result in assay [2], in [3], in assay [4], in [5], in [6] and in [7] was “inactive” in each case.

As to `CN1CCCN=C1/C=C/c1cccs1`, the Potency entry in [2], in assay [9], in assay [3], in [4], in assay [6] and in assay [7] was “inactive” throughout. Further, in assay [8], the outcome was inactive.

With `CCOC(=O)c1ccccc1OC`, the Potency result in assay [2], in [3], in [4] and in assay [6] was “inactive” each time.
